# From PubChem BioAssay
# An excerpt weighted towards active compounds, which were near 7.4% of everything screened.
# ELG1 genotoxic: genotoxicity induction in ELG1-luciferase HEK293T cells; HEK293T ELG1-luciferase reporter, luminescence, 16 h; AID 504466; Potency, µM (highest dose often 46 µM), without a hit: at the top dose activity change, positive = activation, most hits filed as activators; 330,000 tested, 1.3% active; further: % of control where 0% means no effect; nearly all actives have a fitted effect of over 60% in size
#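 DMSO vehicle served as control against compound-treated ELG1-luciferase HEK293T cells; exposure lasted 16 hr at 37 °C and 5% CO2, followed by ONE-Glo luminescence detection after 30 min.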
# NPC1 promoter act: activates the NPC1 promoter; Huh7 NPC1 promoter luciferase reporter, 24 h; Potency, µM (top dose mostly 9.22 µM), for the others: at the top dose activation, actives largely listed as activators; 320,000 tested, 2.4% active; AID 485313; further: % of control where 0% means no effect; nearly all actives have a fitted effect of over 60% in size
#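 Luminescence read-out of NPC1 promoter-driven luciferase in stably transfected Huh7 cells; compounds delivered in DMSO and left 24 h at 37C, 5% CO2, qHTS titration format.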
# FLuc counter: counter-screen for miR-21 project: firefly luciferase inhibitors or activators; AID 588342; Potency, µM (series often up to 57.5 µM), without a hit: top-dose activity change, negative = inhibition, usual class: inhibitors; 360,000 tested, 6.9% active; purified FLuc, Km substrates, luminescence inhibition;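 further: plate controls were vehicle for no effect and reference inhibitor for full effect; nearly all actives have a fitted effect of over 55% in size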
# Target sequence (P08659 whole entry, looked up): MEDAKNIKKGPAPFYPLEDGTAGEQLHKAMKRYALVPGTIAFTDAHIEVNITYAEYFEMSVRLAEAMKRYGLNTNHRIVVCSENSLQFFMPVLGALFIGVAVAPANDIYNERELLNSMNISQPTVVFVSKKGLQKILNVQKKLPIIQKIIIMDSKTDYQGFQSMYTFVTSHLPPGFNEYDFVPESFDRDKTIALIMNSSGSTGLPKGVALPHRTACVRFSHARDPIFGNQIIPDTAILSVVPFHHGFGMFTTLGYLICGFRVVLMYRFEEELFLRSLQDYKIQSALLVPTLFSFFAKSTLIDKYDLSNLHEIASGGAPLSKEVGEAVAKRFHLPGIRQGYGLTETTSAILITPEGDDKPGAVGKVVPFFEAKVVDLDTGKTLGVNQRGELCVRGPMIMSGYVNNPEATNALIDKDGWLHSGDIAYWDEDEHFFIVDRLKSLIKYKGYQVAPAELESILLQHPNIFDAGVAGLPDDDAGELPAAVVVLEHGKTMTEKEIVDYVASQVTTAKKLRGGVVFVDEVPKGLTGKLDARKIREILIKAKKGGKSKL
#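 Biochemical qHTS of compounds, final roughly 60 µM downward over six points, against 10 nM purified firefly luciferase using Km concentrations of substrates (10 uM D-luciferin, 10 uM ATP) in Tris acetate pH 7.5 buffer; luminescence output.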
# SMN2 splice enh: SMN2 splice variant enhancement; HEK293 SMN2-luciferase splicing reporter, luminescence, 30-36 h; Potency, µM (doses to about 46.1 µM), for inactives: at the highest dose activity change, positive = activation, most hits filed as activators; 210,000 tested, 2.8% active; AID 1458; further: % of control where 0% means no effect; nearly all actives have a fitted effect of over 55% in size
#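 HEK293 cells carry an SMN2 […]–luciferase reporter in which exon 7 inclusion puts luciferase in frame. Cells were plated 10-12 h before compound addition, then incubated 30-36 h at 37C. ONE-Glo luminescence was read; sodium butyrate at 4.5 mM final served as control.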
# Rab9 promoter act: activators of Rab9 promoter; Huh7 Rab9 promoter-luciferase reporter, luminescence, 24 h; 320,000 tested, 2.8% active; AID 485297; Potency, µM (series often up to 9.22 µM), inactives show at the highest dose activation, negative = inhibition, hits mostly activators; further: % of control where 0% means no effect; nearly all actives have a fitted effect of over 60% in size
#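 Luminescence read-out: Huh7 cells stably expressing Rab9-luciferase, treated 24 h with compound at 37 °C, then lysed with luciferase reagent for 10 min at ambient before reading.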
# Numbers without * were called inactive; ? = inconclusive; / = not tested or not shown; [ ] = another dose, or the depositor's remark. The call rests on the fitted dose curve; in most records, active means well fitted curve in the direction sought with a large enough effect; inconclusive means small, poorly fitted or top-dose-only effect, or another doubt; inactive means no such curve, though single readings can be large; an effect the other way counts as inactive or inconclusive. Potency means the concentration at half of the fitted maximal effect.
SMILES,ELG1 genotoxic,NPC1 promoter act,FLuc counter,SMN2 splice enh,Rab9 promoter act
Cc1cccnc1NC(=O)c1ccc2c(c1)OCCO2,16µM*,1%,13µM*,/,?
CC1(C)Cc2nc3sc4c(OCc5ccccc5)ncnc4c3cc2CO1,-1%,-3%,-6%,-48%,10%
COc1ccc(-c2ccc(SCC(=O)N3CCOCC3)nn2)cc1,5%,20%,11µM*,9%,0%
COc1ccc(-c2[nH]n(-c3ccc([N+](=O)[O-])cc3)c(=O)c2C=NCCN2CCNCC2)cc1,?,0.71µM*,0.95µM*,/,0.45µM*
O=C(Nc1cccc(F)c1)Nc1cnccn1,2%,6%,-9%,/,23%
COc1ccc(-c2noc(C3CCCN(C(=O)c4ccccc4)C3)n2)cc1 (stereo not drawn),0%,0%,19µM*,/,-5%
Cc1ccc(N(C)C(=O)c2cc(S(=O)(=O)N3CCOCC3)cn2C)cc1,/,/,-3%,/,/
COc1ccc(NC(=S)N2CCC(C(=O)c3ccc(OC)cc3)CC2)cc1,-12%,-1%,12µM*,/,0%
Cc1ccc2sc(-c3ccc(N)cc3)nc2c1,/,/,0.17µM*,0.63µM*,/
CN(C)c1ccc(/C=N/N2CCN(c3ccccn3)CC2)cc1,?,?,4.8µM*,/,?
O=C(OCc1ccc(COC(=O)c2ccccn2)cc1)c1ccccn1,1%,-2%,4%[2.3 µM],0%,-5%
CN(C)/N=C/c1c(O)ccc2ccccc12,0%,-2%,?,-33%,-3%
C/C(=N/NC(=O)CCc1ccccc1)c1ccc2c(c1)OCO2,-1%,-4%,-11%,/,10%
COc1ccc(C(=O)c2ccsc2N)cc1,?,3.5µM*,17µM*,/,?
CN(C)c1ccc(/C=C(\C#N)C(=O)OCC(=O)N(C)C2CCS(=O)(=O)C2)cc1 (stereo not drawn),?,-1%,24µM*,/,-1%
COc1ccc(Cc2nc(-c3cccc(C)c3)no2)cc1,?,?,13µM*,24%,?
Cc1cc(C(=O)COc2cccnc2[N+](=O)[O-])c(C)n1Cc1cccs1,?,-2%,24µM*,-38%,2%
O=C(CCCCn1c(=O)c2ccccc2n(CC(=O)Nc2ccc(F)cc2F)c1=O)NCc1ccccc1Cl,/,/,1%,-5%,/
CC(=O)c1c(C)[nH]c(C(=O)Nc2ccc(C)c(C)c2)c1C,10µM*,?,11µM*,/,1.4µM*
COc1ccc(NC(=O)Cn2c(=O)n(-c3cccc(C)c3)c(=O)c3c2c2cc(C)ccc2n3C)cc1OC,/,/,1%,3%,/
O=C(N/N=C/c1ccc(O)cc1)c1csc2c1CCCC2,9%,22%,13µM*,30%,23%
COc1ccc(Nc2nnc(SCC3CCCCO3)s2)cc1 (stereo not drawn),4%,13%,?,30%,22%
CC(=O)CSc1ncnc2c1cnn2-c1ccccc1,?,1.3µM*,7.6µM*,11µM*,1.1µM*
O=C(OCC(=O)N1CCN(C(=O)c2ccco2)CC1)c1cc(-c2ccccc2)nc2ccccc12,-12%,-2%,15µM*,1%,8%
CN(C)/C=C/C(=O)c1ccc(-n2cccc2)cc1,?,3.5µM*,11µM*,13µM*,2.8µM*
SMILES,ELG1 genotoxic,NPC1 promoter act,FLuc counter,SMN2 splice enh,Rab9 promoter act
Cc1ccc(-c2nc3cccnc3s2)cc1NC(=O)C(C)C,/,/,11µM*,/,/
NS(=O)(=O)c1ccc(NCc2nc3ccccc3[nH]2)cc1,/,/,/,-4%[9.22 µM],/
COc1ccc(CCNC(=O)CCn2c(=O)c3ccccc3n(CC(=O)Nc3ccc(C)cc3C)c2=O)cc1OC,/,/,0%,13%,/
O=C(Nc1ccc2c(c1)CCC2)C1COc2ccccc2O1 (stereo not drawn),21µM*,4µM*,19µM*,16µM*,2.5µM*
Cc1nnc(NC(=O)CSc2ccc(-c3ccc(Cl)cc3)nn2)s1,?,17%,?,13%,0%
CCc1ccc(-c2ccc(SCC(=O)Nc3nnc(C)s3)nn2)cc1,?,2.2µM*,0.3µM*,13µM*,1.3µM*
COc1ccc(OCC(=O)Nc2ccccc2O)cc1,9.2µM*,25%,21µM*,-7%,?
Cc1ccc(-n2nnc(-c3nccs3)n2)cc1,0.23µM*,?,0.12µM*,/,?
CCCCOC(=O)Nc1ccc2c(C)cc(=O)oc2c1,18µM*,1.8µM*,6µM*,11µM*,1.4µM*
O=C(CSc1nc(=O)[nH]c2c1CCCC2)NCc1ccc(F)cc1,/,/,-1%,/,/
O=C(O)C[C@H](Sc1ccccc1)c1ccccc1,/,/,/,-17%[9.22 µM],/
Nc1nc2c(s1)CC(c1ccccc1)CC2 (stereo not drawn),2%,4%,24µM*,-16%,0%
CCOC(=O)C1CCN(S(=O)(=O)c2cc(-c3onc(C)c3C)ccc2C)CC1,/,/,-4%,/,/
COc1ccccc1-c1ccc(NC2CCCCC2)nn1,?,?,7.6µM*,10µM*,?
CNc1nnc(-c2cccc(N(C)C)c2)s1,11µM*,?,15µM*,14µM*,?
Cc1ccccc1N1CCN(c2ccc(NC(=O)C3CCCCC3C(=O)O)cc2)CC1 (stereo not drawn),1%,0%,11µM*,-19%,1%
Cn1c(C(=O)Nc2ccc3c(c2)OCCO3)cc2sccc21,2.1µM*,1.3µM*,1.1µM*,7.1µM*,1.1µM*
CCCn1c(=O)c2sccc2n2c(CCCC(=O)NC3CCC(C)CC3)nnc12 (stereo not drawn),/,/,-2%,/,/
CN(C(=O)c1ccco1)c1nc2c(s1)CCCC2,?,0.71µM*,2.4µM*,14µM*,0.89µM*
COc1ccccc1C(=O)Nc1ccc(C(=O)Nc2ccccc2C(=O)O)cc1,-8%,2%,0%,/,4%
Cc1ccccc1NC(=S)c1ccc2ccccc2n1,?,23%,13µM*,/,-2%
Cc1ccc(N2CCN(Cc3nnc(-c4ccccc4F)o3)CC2)c(C)c1,/,/,-10%,-20%,/
CC(C)(C)NC(=O)Nc1ccc2nccnc2c1,?,3.5µM*,24µM*,?,3.5µM*
CNS(=O)(=O)c1ccc(NC(=O)c2ccc(Cl)cc2Cl)cc1,0%,-4%,-13%,-9%,3%
Cc1ccc(Nc2nc(N)nc(COC(=O)C3=COCCO3)n2)cc1,?,2µM*,13µM*,/,2.8µM*
SMILES,ELG1 genotoxic,NPC1 promoter act,FLuc counter,SMN2 splice enh,Rab9 promoter act
O=C(COC(=O)c1n[nH]c2ccccc12)c1ccc(F)c(F)c1,2%,6%,9.5µM*,/,5%
O=C(Nc1ccccc1Cl)c1ccc(COc2ccc3c(c2)CCC3)cc1,?,?,-14%,6.3µM*,?
Cc1ccccc1NC(=O)COc1ccc2oc3c(c2c1)CCCC3,/,/,-2%,-2%,/
CCc1ccc(C(=O)CSc2ncn[nH]2)cc1,?,20%,17µM*,2%,?
CC(C)(C)c1ccc(NC(=O)COC(=O)c2ccc3ncsc3c2)cc1,0%,7%[1.84 µM],-17%,/,21%
Clc1ccccc1Sc1cnc2ccccc2n1,1%,4%,?,-7%,14%
